# Assay results: PubChem BioAssay (NCI)
# The panel holds about 83,000 compounds, 20% with a hit somewhere; the sample as a whole holds those more often.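 Single-concentration screen, 48 h exposure, 96-well plates. Endpoint: percent growth. Below 10 = active.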 Unmarked numbers belong to inactive results. The source made the active and inactive calls.
# System: OVCAR-8 ovarian
# Assay: NCI-60 one-dose screen, 48 h (100 = growth as untreated, 0 = no growth, -100 = all killed)
# Details: 10 µM unless noted
row,Structure (SMILES),growth
1,Cc1ccc(C(=O)Nc2ccc(-n3ccnc3)c(C(F)(F)F)c2)cc1C#Cc1cnc2cccnn12,18.6%
2,N/C(=N\c1nc2ccccc2s1)NC(=O)Nc1ccccc1F,10.6%
3,Cc1nc2sccn2c1-c1nnc(SCC(C)C)o1,93.2%
4,O=[N+]([O-])c1cccc(-c2nnc3c(/C=C/c4ccc(F)cc4)nc4ccccc4n23)c1,85.2%
5,C=CC(=O)N1CCN(c2ccc3nc4c(nc3c2C(F)(F)F)C(=O)c2ncccc2C4=O)CC1,-9.34% (active)
6,CN1CCN(CCS(=O)(=O)Nc2cc(-c3ccc4ncnc(Nc5ccc(F)c(Cl)c5)c4c3)cnc2Cl)CC1,22.4%
7,COc1ccc(N=Nc2c(N)nn3c(-c4ccc(F)cc4)ccnc23)cc1,73.1%
8,O=C(N/N=C/c1c[nH]c2ccccc12)Nc1ccc(F)c(Cl)c1,50.2%
9,N#CCc1nnc(NC(=O)c2ccc(-n3c(=O)[nH]c4ccccc4c3=O)cc2)s1,100%
10,CCOc1ccc(-c2cc(-c3cc(C(C)C)c(O)cc3C)nn2-c2ccc(S(N)(=O)=O)cc2)cc1,36.4%
11,CN1CCN(c2ccc3c4c(cccc24)C(=O)N(c2cccc(-c4nn(-c5ccccc5)cc4-c4nc5ccccc5s4)c2)C3=O)CC1,94.6%
12,O=C(Cn1c(-c2ccccc2)nc2ccccc21)N=Nc1c(O)[nH]c2ccc(Cl)cc12,-26.3% (active)
13,CCc1ccc(SC2c3cc(OC)ccc3Oc3nc(N)c(C#N)c(N)c32)cc1 (stereo not drawn),0.0543% (active)
14,CN(C)C(=O)c1cc(-c2ccc3ncnc(N4CCc5cc(F)c(Cl)cc54)c3c2)cnc1N,-8.58% (active)
15,CN1C(=O)C2(C(C#N)=C(c3ccc(Cl)cc3)Nc3c2c(-c2ccccc2)nn3-c2ccccc2)c2ccccc21 (stereo not drawn),98.5%
16,Cc1ccc2c(c1)/C(=C/C(=O)c1cc3ccccc3oc1=O)C(=O)N2,54.9%
17,N#CC1=C(c2cccs2)Nc2c(c(-c3ccccc3)nn2-c2ccccc2)C12C(=O)Nc1ccc(Cl)cc12 (stereo not drawn),28%
18,O=C(NC(=S)N1CCN(c2ncnc3c2cnn3-c2ccccc2)CC1)c1ccc(Br)cc1,47.4%
19,Nc1nnc(-c2cncc(Br)c2)c(-c2c[nH]c3ccc(Cl)cc23)n1,89.8%

row,Structure (SMILES),growth
1,COc1ccc(C2=NN(C(=O)[C@H]3[C@@H](c4ccco4)c4sc(=O)[nH]c4S[C@@H]3C)C(c3ccc4ccccc4c3)C2)cc1 (stereo partly drawn),28%
2,CCOc1ccc2[nH]c(=O)c(C(c3nnnn3CC3CCCO3)N3CCN(Cc4ccccc4)CC3)cc2c1 (stereo not drawn),84.2%
3,FC(F)(F)c1cc2c(Cl)ncnc2n1CCC1CCOCC1,18.1%
4,COc1cc(/C=C/C(=O)c2cnn(-c3cc(=O)[nH]c4ccc(C)cc34)c2C)cc(OC)c1OC,11.5%
5,O=C(N/N=C/c1c[nH]c2ccccc12)Nc1ccccc1Cl,-7.94% (active)
6,Nc1nn2c(-c3cc4ccccc4oc3=O)ccnc2c1N=Nc1ccccc1,42.2%
7,Cc1ccc(C(=O)Nc2cc(-c3ccncc3)cc(C(F)(F)F)c2)cc1C#Cc1cnc2cccnn12,50.4%
8,COc1ccc(C(=O)/C=C/c2ccc3c(c2)OCCO3)cc1S(N)(=O)=O,40.7%
9,FC(F)(F)c1cc2c(Cl)ncnc2n1CCN1CCCCC1,14.8%
10,COc1ccc2[nH]cc(-c3cc4nc(-c5cn(C)c6ncccc56)cc(N)n4n3)c2c1,-40.6% (active)
11,Nc1nc(-c2ccccc2)c(N=Nc2ccc(Cl)cc2Cl)s1,12.1%
12,COc1ccc(NC(=O)Cn2c(/C=C/c3ccc([N+](=O)[O-])cc3)nc3ccccc3c2=O)cc1,45.8%
13,C[C@@H]1[C@H]2C[C@@H](C[C@H]1NCc1nc3ccccc3n1C1CCCCCC1)C2(C)C,75.1%
14,COc1ccc(NC(=O)Cn2c(/C=C/c3cccc(Br)c3)nc3ccccc3c2=O)cc1,14.4%
15,Cc1ccc(-c2cc(C(=O)N=Nc3c(O)[nH]c4ccc(F)cc34)c3ccccc3n2)cc1,16.8%
16,CCOC(=O)c1ccc(NC(=S)NC(=O)c2ccc(NC(=O)C(C)C)cc2OC)cc1,35.1%
17,CCCSc1nnc(-c2c(C)nc3sccn23)o1,98.3%
18,Cc1ccc(N=Nc2c(N)nn3c(-c4cc5ccccc5oc4=O)ccnc23)cc1,51.4%
19,O=C(N/N=C/c1ccc(Cl)o1)c1[nH]c2ccc(Br)cc2c1-c1ccccc1,-56.7% (active)
